Laboratory results reported in PubChem BioAssay AID624167 (Sanford-Burnham Center for Chemical Genomics, 2012).

Experiment: Peg3 promoter luciferase inhibitors, potency, dose response, cell-based, HeLa, CREF/GAPDH counter-screen panel (AID 624167)
Settings: CREF/GAPDH counter-screens; run 2, dose range 1, at 100 µM (top of the series)

First: CN(C(=O)COC(=O)/C=C/c1cccc([N+](=O)[O-])c1)C1CCS(=O)(=O)C1 (stereo unspecified)
Second: O=[N+]([O-])c1ccc(S(=O)(=O)c2ccccc2)nc1
The inhibition of the first is lower: -31.8% for the first, 94.5% for the second.

First: CS(=O)(=O)Nc1cccc(NC(=O)C2Cc3c(-c4ccccc4)ccnc3O2)c1 (stereo unspecified)
Second: CC(=O)c1cccc(-c2ccnc3c2CC(C(=O)Nc2cccc(NS(C)(=O)=O)c2)O3)c1 (stereo unspecified)
The inhibition of the first is higher: 54.2% for the first, 52% for the second.

First: CC1=CC2C(C(O)CC3(C)C2CC(C)C32OCOC23COCO3)C2(C)C/C(=C\O)C(=O)C=C12 (stereo unspecified)
Second: CCCCCCCNC(=O)C1(CC2CC(c3cccc(Br)c3)=NO2)CCNCC1 (stereo unspecified)
The inhibition of the first is higher: 100% for the first, 99.3% for the second.

Going from CCCCCCCn1c(=N)n(CC(=O)c2ccco2)c2ccccc21 to COCCCNC(=O)c1ccc(Cn2c(=O)c3ccccc3n(Cc3ccccc3C#N)c2=O)cc1, the inhibition falls from 90.6% to 25.1%.

Going from COc1cc(Nc2c3ccccc3nc3ccccc23)cc(OC)c1OC to O=C(CCSc1nc2ccccc2s1)N/N=C/c1c(O)ccc2ccccc12, the inhibition falls from 100% to 0.467%.

Compared with CS(=O)(=O)c1ccc(-c2sc3ccccc3c2C#CCCO)cc1, CC(=O)NC(c1ccc(Cl)cc1)c1ccc2cccnc2c1O (stereo unspecified) is lower in inhibition: 81.8% for the first, 64.1% for the second.

Compared with O=C(O)c1ccc(N/N=C/c2ccc3nccnc3c2)cc1, C(=N\Nc1ccc2ccccc2n1)/c1ccc2c(c1)OCCO2 is lower in inhibition: 99.2% for the first, 92% for the second.

First: O=c1cnnc(N/N=C/c2ccccn2)[nH]1
Second: COc1ccccc1Nc1nc(-c2sc(NC(=O)c3ccco3)nc2C)cs1
The inhibition of the first is lower: 9.22% for the first, 19.4% for the second.
